Molecules are shown by their SMILES. About 83,000 compounds went through this panel and 20% of them were active in at least one assay; those are over-represented in the sample as a whole.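 Growth was measured after 48 h exposure to one concentration of compound in 96-well plates. Values under 10 count as active.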 Unmarked numbers belong to inactive results.

This is an account of results in PubChem BioAssay (NCI).

In this assay the test system is HL-60(TB) leukemia. The assay can be described thus: NCI-60 one-dose screen, 48 h (100 = growth as untreated, 0 = no growth, -100 = all killed). As to conditions: 10 µM unless noted.
Regarding `CC[C@]12C=CCN3CC[C@@]4(c5cc([C@H]6CCC(=O)N6)c(OC)cc5N(C)[C@H]4[C@@](O)(C(=O)OC)[C@@H]1OC(C)=O)[C@@H]32`, the growth was 109% [2.5 µM].

Take `CCN(CC)CCOC(=O)C(c1ccccc1)(c1ccccc1)C(C)C`: the growth was 91.8%.

As to `Cc1ccc(C)c2c1C(O)(C#Cc1ccccc1)c1ccccc1C2(O)C#Cc1ccccc1` (stereo not drawn), the growth is 35.6%.
